Laboratory results reported in PubChem BioAssay (EPA / NIEHS).
Active and inactive are the calls of the source. The calls were made as follows: active = hit-call score of the fitted dose curve at least 0.9, where 1 is the maximum; inactive = score below 0.9.

How the values were obtained:
[1] = APR_HepG2_CellCycleArrest_24hr: Apredica 24-hour HepG2 Assay for Cell Cycle Arrest (AID 2282905); conditions: imaging, actives raise or lower the signal;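 also: cell cycle arrest scored as ratio of 2N to 4N nuclear DNA content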
How it was run: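 After 24 h exposure at 0.39–200 uM in 0.5% DMSO, fixed cells received Hoechst 33342 staining. Imaging quantified per-nucleus DNA content; gain or loss fitted against DMSO controls.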

[2] = APR_HepG2_NuclearSize_24hr: Apredica 24-hour HepG2 Assay for Nuclear Size (AID 2282907); conditions: high-content imaging, actives raise or lower the signal
How it was run: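 Nuclear size from Hoechst 33342-stained, formaldehyde-fixed HepG2 nuclei imaged by high-content microscopy, after 24 h dosing at ten concentrations from 0.39 to 200 uM in 0.5% DMSO; gain or loss relative to DMSO baseline.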

[3] = APR_HepG2_CellLoss_24hr: Apredica 24-hour HepG2 Assay for Cell Loss (AID 2282908); conditions: high-content imaging;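 as to AC50: fit in both directions so a hit may be cell loss or gain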
How it was run: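 Nuclei stained with Hoechst 33342 after formaldehyde fixation (3.7%) were imaged at 20x to count cells. Exposure lasted 24 hr, at ten concentrations from 0.39 to 200 uM in duplicate, with 0.5% v/v DMSO. Fit bidirectional, relative to DMSO.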

[4] = APR_HepG2_MicrotubuleCSK_24hr: Apredica 24-hour HepG2 Assay for Microtubule CSK Stabilty (AID 2282909); conditions: HepG2 microtubule cytoskeleton imaging, actives raise or lower the signal
How it was run: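 Fixed HepG2 cells were stained for alpha-tubulin and imaged after 24 hr exposure to ten concentrations spanning 0.39–200 uM in 0.5% DMSO. Signal change was fitted in both directions relative to DMSO; taxol was the positive control.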

[5] = APR_HepG2_MitoticArrest_24hr: Apredica 24-hour HepG2 Assay for Mitotic Arrest (AID 2282910); conditions: high-content imaging, actives raise or lower the signal
How it was run: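 Treatment lasted 24 hr in the human HepG2 line at 0.39–200 uM, solvent held at 0.5% DMSO. Fixed cells were stained with Hoechst 33342 and anti-phospho-histone H3, imaged at 20x, and analysed by gain- or loss-of-signal fitting against DMSO.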

[6] = APR_HepG2_MitoMembPot_24hr: Apredica 24-hour HepG2 Assay for Mitochondrial Membrane Potential (AID 2282911); conditions: imaging, actives raise or lower the signal
How it was run: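 Human hepatoma HepG2 cultures received ten compound concentrations up to 200 uM for 24 hr. Membrane-potential dye signal, captured by automated fluorescence microscopy, was scored for gain or loss against DMSO controls.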

[7] = APR_HepG2_MitoMass_24hr: Apredica 24-hour HepG2 Assay for Mitochondrial Mass (AID 2282912); conditions: high-content imaging, actives raise or lower the signal
How it was run: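 Endpoint is MitoTracker Red CMXRos (250 nM, 30 min, pre-fixation) intensity from 20x high-content imaging, nuclei located by Hoechst. Human HepG2 cells received ten concentrations from 0.39 to 200 uM in 0.5% DMSO for 24 hr, duplicate wells. Bidirectional fit relative to DMSO.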

[8] = APR_HepG2_p53Act_24hr: Apredica 24-hour HepG2 Assay for p53 Activation (AID 2282913); conditions: high-content imaging, actives raise or lower the signal;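 also: p53 protein immunofluorescence averaged per cell in HepG2 with Hoechst nuclei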
How it was run: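 Automated fluorescence imaging quantifies p53 immunostaining in HepG2 cells after a 24 hr exposure (0.39–200 uM, duplicate, 0.5% DMSO). Nuclei are located by Hoechst 33342 staining.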

[9] = APR_HepG2_CellCycleArrest_72hr: Apredica 72-hour HepG2 Assay for Cell Cycle Arrest (AID 2282914); conditions: high-content imaging, actives raise or lower the signal
How it was run: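 Cell cycle arrest in HepG2 was scored from nuclear DNA content after 72 hr compound treatment (0.39–200 uM). Activity, either gain or loss, was fitted against the DMSO baseline.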

[10] = APR_HepG2_CellLoss_72hr: Apredica 72-hour HepG2 Assay for Cell Loss (AID 2282915); conditions: high-content imaging
How it was run: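 HepG2 cells were exposed for 72 hr to compounds at 0.39–200 uM (ten concentrations, duplicate) in 0.5% v/v final DMSO. Nuclei were stained with Hoechst 33342 after 3.7% formaldehyde fixation, imaged at 20x, and counted; fits bidirectional versus DMSO.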

[11] = APR_HepG2_P-H2AX_72hr: Apredica 72-hour HepG2 Assay for H2AX Phosphorylation (AID 2282916); conditions: imaging, actives raise or lower the signal;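 also: phospho-histone H2A.x immunostain intensity per cell marking DNA damage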
How it was run: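 Phospho-histone H2A.x immunofluorescence, multiplexed with Hoechst and c-Jun, quantified by high-content imaging. Compounds applied to HepG2 for 72 h across ten concentrations (0.39–200 uM, 0.5% DMSO), in duplicate; DMSO baseline.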

[12] = APR_HepG2_MitoMembPot_72hr: Apredica 72-hour HepG2 Assay for Mitochondrial Membrane Potential (AID 2282917); conditions: imaging, actives raise or lower the signal
How it was run: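 HepG2 cells exposed 72 h to compounds at 0.39–200 uM (0.5% v/v DMSO, duplicates); MitoTracker Red CMXRos 250 nM loaded 30 min before 3.7% formaldehyde fixation, imaged by HCS fluorescence. Bidirectional fit versus DMSO.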

[13] = APR_HepG2_MitoticArrest_72hr: Apredica 72-hour HepG2 Assay for Mitotic Arrest (AID 2282918); conditions: high-content imaging, actives raise or lower the signal
How it was run: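 Mitotic arrest in HepG2 is scored from phospho-histone H3 staining after 72 hr dosing across 0.39–200 uM, with DMSO at 0.5% v/v. Nuclei are identified by Hoechst 33342 and fluorescence intensity is quantified per cell.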

[14] = APR_HepG2_MicrotubuleCSK_72hr: Apredica 72-hour HepG2 Assay for Microtubule CSK Stabilty (AID 2282919); conditions: HepG2 microtubule cytoskeleton, high-content imaging, actives raise or lower the signal
How it was run: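 Ten-point dosing (0.39–200 uM, 0.5% DMSO) of HepG2 for 72 hr, with taxol as the cytoskeletal positive control. The cells were formaldehyde-fixed and then stained with alpha-tubulin/Cy5 and Hoechst. Imaging at 20x used a −2 um Z offset for tubulin.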

[15] = APR_HepG2_P-H2AX_24hr: Apredica 24-hour HepG2 Assay for H2AX Phosphorylation (AID 2282920); conditions: high-content imaging, actives raise or lower the signal
How it was run: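 Signal comes from a FITC-labeled secondary detecting phospho-histone H2A.x in fixed HepG2 cells, quantified by automated imaging at 20x. Dosing ran 24 hr across 0.39–200 uM with 0.5% v/v DMSO.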

[16] = APR_HepG2_StressKinase_72hr: Apredica 72-hour HepG2 Assay for Stress Kinase (AID 2282921); conditions: HepG2 stress kinase (phospho-c-Jun) imaging, actives raise or lower the signal
How it was run: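 Stress kinase signal is phospho-c-Jun immunofluorescence (1:500 primary, Cy3 secondary) in fixed, permeabilized human HepG2 cells imaged at 20x. Exposure lasted 72 hr over ten concentrations from 0.39 to 200 uM, 0.5% DMSO, in duplicate. Bidirectional fit versus DMSO.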

[17] = APR_HepG2_StressKinase_24hr: Apredica 24-hour HepG2 Assay for Stress Kinase (AID 2282922); conditions: HepG2 stress kinase (phospho-c-Jun) imaging, actives raise or lower the signal
How it was run: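 After 24 hr compound treatment (up to 200 uM, final DMSO 0.5% v/v), HepG2 cells are fixed and multiplex-labeled; phospho-c-Jun intensity is captured by high-content fluorescence imaging and analyzed relative to DMSO.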

[18] = APR_HepG2_p53Act_72hr: Apredica 72-hour HepG2 Assay for p53 Activation (AID 2282923); conditions: high-content imaging, actives raise or lower the signal;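 also: average cellular p53 protein immunofluorescence intensity in HepG2 cells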
How it was run: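 After 72 h with compound (ten points, 0.39 to 200 uM, final DMSO 0.5% v/v), fixed HepG2 cells were labelled with sheep anti-p53 and Hoechst 33342 and imaged; gain or loss versus DMSO scored.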

[19] = APR_HepG2_MitoMass_72hr: Apredica 72-hour HepG2 Assay for Mitochondrial Mass (AID 2282924); conditions: high-content imaging, actives raise or lower the signal;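 also: MitoTracker Red CMXRos stain intensity per cell imaged as mitochondrial mass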
How it was run: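 Steps: treat HepG2 72 hr (0.39–200 uM, duplicate wells); load MitoTracker Red CMXRos, 250 nM, 30 min; fix with 3.7% formaldehyde, permeabilise with 0.5% Triton X-100; capture images, nuclei via Hoechst 33342; fit bidirectionally against DMSO.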

[20] = APR_HepG2_NuclearSize_72hr: Apredica 72-hour HepG2 Assay for Nuclear Size (AID 2282925); conditions: high-content imaging, actives raise or lower the signal
How it was run: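 Compounds (0.39–200 uM, final DMSO 0.5%) were applied to HepG2 for 72 hr. Cells were then formaldehyde-fixed, permeabilized and labelled with Hoechst 33342. Nuclear diameter was quantified from six images per well.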

Measured: AC50

CS(=O)(=O)c1ccc([C@@H](C[C@H]2CCC(=O)C2)C(=O)Nc2cnccn2)cc1Cl
active: [19] 43.7 µM
inactive: all other assays above

COC(=O)CCCC(=O)OC
inactive: all assays above

O=C1c2c(O)cccc2Cc2cccc(O)c21
active: [6] 11.1 µM | [12] 19.3 µM
inactive: all other assays above

CCc1nc(N)nc(N)c1-c1ccc(Cl)cc1
active: [9] 100 µM | [10] 80.2 µM | [11] 67.6 µM | [13] 110 µM | [18] 3.77 µM
not listed: [17] | [20]
inactive: all other assays above

c1ccc2occc2c1
active: [19] 100 µM
not listed: [20]
inactive: all other assays above

O=C(O)c1[nH]n(-c2ccc(S(=O)(=O)O)cc2)c(=O)c1N=Nc1ccc(S(=O)(=O)O)cc1
inactive: all assays above

CCCCc1nc2cccnc2n1Cc1ccc(-c2ccccc2-c2nnn[nH]2)cc1
active: [2] 51 µM | [3] 32.6 µM | [4] 35.7 µM | [6] 23.1 µM | [7] 28.1 µM | [8] 31.1 µM | [10] 65.2 µM | [13] 67.1 µM | [14] 94.4 µM | [15] 48.6 µM | [19] 118 µM
inactive: [1] | [5] | [9] | [11] | [12] | [16] | [18]

O=C1O[C@H]([C@H](O)CO)C(O)=C1O
not listed: [20]
inactive: all other assays above

Cc1c(C)c2c(c(C)c1O)CCC(C)(COc1ccc(CC3SC(=O)NC3=O)cc1)O2 (stereo unspecified)
active: [1] 75.7 µM | [3] 88.2 µM | [4] 122 µM | [6] 96.5 µM | [10] 83.8 µM | [11] 89.5 µM | [12] 135 µM | [13] 54.3 µM | [16] 78.4 µM | [18] 65.2 µM | [19] 61.8 µM
inactive: [2] | [5] | [7] | [8] | [9] | [14] | [15] | [20]

COc1ccc(C(=O)Nc2nc3ccccc3c(NCc3ccccc3)c2C#N)cc1
inactive: [1] | [2] | [4] | [5] | [9] | [14] | [16] | [18]
active: [3] 119 µM | [6] 43.4 µM | [7] 159 µM | [8] 160 µM | [10] 45.3 µM | [11] 47.8 µM | [12] 1.45 µM | [13] 108 µM | [15] 106 µM | [19] 5.59 µM | [20] 113 µM

CN(C)CCCN1c2ccccc2Sc2ccc(Cl)cc21
active: [2] 129 µM | [3] 35 µM | [5] 19.7 µM | [7] 31 µM | [8] 28.5 µM | [9] 102 µM | [10] 33.9 µM | [11] 81.2 µM | [12] 112 µM | [13] 26 µM | [15] 26 µM | [16] 107 µM | [17] 25.2 µM | [18] 100 µM
inactive: [1] | [4] | [6] | [14] | [19] | [20]

O=C1OC(c2ccc(O)cc2)(c2ccc(O)cc2)c2ccccc21
active: [1] 81.1 µM | [3] 90.7 µM | [5] 61.4 µM | [7] 92.7 µM | [8] 51.8 µM | [9] 55.9 µM | [10] 102 µM | [11] 31 µM | [13] 50.9 µM | [14] 97.3 µM | [15] 73.3 µM | [16] 40 µM | [18] 29.2 µM | [19] 102 µM
inactive: [2] | [4] | [6] | [12] | [17]
